Mcl1 Noxa PPI = disrupts binding of human Mcl-1 to Noxa peptide | TR-FRET Mcl-1/Noxa peptide binding, 2 h | inhibition, % at 21.7 µM | AID 1022 | Q07820 | 220,000 compounds, 1.5% hits;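 active = compounds that cut the protein-peptide binding signal by more than 50% relative to plate controls in a single-dose test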;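 also: His-tagged Mcl-1 with rhodamine Noxa BH3 peptide and terbium anti-His antibody; 0% = Mcl-1 plus Noxa peptide wells and 100% = peptide-only wells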
Target sequence (Q07820 whole entry, looked up): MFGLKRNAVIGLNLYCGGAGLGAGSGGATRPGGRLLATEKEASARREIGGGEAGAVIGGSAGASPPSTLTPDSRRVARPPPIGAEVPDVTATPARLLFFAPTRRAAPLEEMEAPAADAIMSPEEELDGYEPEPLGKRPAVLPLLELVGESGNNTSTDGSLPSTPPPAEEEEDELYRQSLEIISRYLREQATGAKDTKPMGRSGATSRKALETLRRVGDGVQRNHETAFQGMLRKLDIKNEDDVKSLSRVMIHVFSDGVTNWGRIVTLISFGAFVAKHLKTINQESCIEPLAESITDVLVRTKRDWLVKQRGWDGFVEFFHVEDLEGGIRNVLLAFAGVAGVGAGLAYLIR
L929 necroptosis = L929 zVAD cell death inhibition; L929 zVAD necroptosis rescue, ATP luminescence, 24 h; with zVAD 60 µM; viability rescue, % at 10 µM; 220,000 compounds, 0.38% hits;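 active = activation, scaled between plate controls, above about 75%, limit read from the data; inactive = activation under that limit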;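 also: 0% = zVAD with DMSO and 100% = DMSO alone without zVAD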
MCL1-BIM inh = inhibitors of human MCL1 binding to BIM-BH3 peptide; inhibition, % at 10.9 µM; 320,000 compounds, 0.68% hits; GST-MCL1 / FITC-Bim-BH3 fluorescence polarization;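 active = inhibition above the mean inhibition of all tested compounds plus 3 SD, set per campaign, cut at about 40% in these data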;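 also: 0% = DMSO wells and 100% = unlabeled Bim-BH3 peptide control; higher means more loss of mP so more displacement of Bim peptide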
TNF necrop inh = TNF-alpha cell death inhibition in Jurkat FADD-/- cells. activation (protection from cell death), % at 10 µM. 220,000 compounds, 0.068% hits. Jurkat FADD-/- TNF necroptosis rescue, ATP luminescence, 24 h; 0 = TNF only, 100 = no-TNF cells. AID 463075;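 active = activation, meaning protection from cell death, of at least 50% relative to plate controls; inactive = activation below 50%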;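 also: necroptosis triggered by 40 ng/mL TNF-alpha added together with compound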
Mcl1 Bid PPI = Mcl-1/Bid interaction inhibition. Q07820. TR-FRET Mcl-1/Bid-Dy647 peptide binding, 1536-well. inhibition, % at 21.7 µM. 220,000 compounds, 0.97% hits;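 active = compounds that cut the binding signal by more than half at the single screening dose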;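 also: His-tagged Mcl-1 with europium anti-His antibody binding Bid BH3 peptide; 0% = Mcl-1 plus peptide wells and 100% = peptide-only wells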
Mcl-1 Bim block = human Bim-Mcl-1 interaction inhibition; Q07820; Bead-based flow cytometry, Bim peptide-Mcl-1 binding; inhibition, % at 10 µM; 190,000 compounds, 0.1% hits; AID 1009; in the data active = inhibition above about 40%;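 also: 0% = no compound tracer wells and 100% = peptide blocker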
Bcl-xL conf = Bcl-xL (human) inhibition, MCL1 counter-screen confirmation | shares compounds with MCL1-BIM inh | GST-Bcl-xL / FITC-Bim BH3 peptide FP binding | inhibition, % at 10.9 µM | 1,700 compounds, 54% hits;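 active = inhibition above a cutoff equal to the mean inhibition of all tested compounds plus 3 SD, cut at about 30% in these data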;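 also: 0% = DMSO wells and 100% = unlabeled Bim BH3 control peptide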
Target sequence (Q07817 whole entry, looked up): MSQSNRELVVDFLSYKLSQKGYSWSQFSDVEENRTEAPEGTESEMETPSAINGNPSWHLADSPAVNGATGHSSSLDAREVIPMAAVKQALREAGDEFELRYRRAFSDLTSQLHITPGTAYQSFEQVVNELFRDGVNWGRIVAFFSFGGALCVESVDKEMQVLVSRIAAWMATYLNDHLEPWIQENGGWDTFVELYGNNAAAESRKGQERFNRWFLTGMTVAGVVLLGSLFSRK
MCL1 BIM confirm = confirmation of human MCL1 and BIM-BH3 interaction inhibitors. GST-MCL1 / FITC-Bim-BH3 fluorescence polarization. shares compounds with MCL1-BIM inh. 1,700 compounds, 61% hits. inhibition, % at 10.9 µM;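 active = inhibition above the average of all tested compounds plus 3 SD, cut at about 40% in these data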;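 also: 0% = DMSO wells and 100% = unlabeled Bim-BH3 control peptide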
* = called active by the depositor; . = no result shown; + = active, no number. Rows were chosen to be rich in hits. Some 2.4% of all compounds tested hit in one or more screens of this group.

SMILES | Mcl1 Noxa PPI | L929 necroptosis | MCL1-BIM inh | TNF necrop inh | Mcl1 Bid PPI | Mcl-1 Bim block | Bcl-xL conf | MCL1 BIM confirm
C#CCOCCOCCOCCNc1nc(N2CCN(C(=O)Cn3cc(CCCCN)nn3)CC2)nc(N2CCN(C(=O)Cn3cc(CCCN=C(N)N)nn3)CC2)n1 | . | . | 3 | . | . | . | . | .
COc1cccc(C(=O)NC(C)CCc2ccccc2)c1 (stereo not given) | . | . | -7 | . | . | . | . | .
Cc1cccn2c(=O)c3cc(C(=O)NCCc4ccccc4)c(=N)n(Cc4ccco4)c3nc12 | . | . | 7 | . | . | . | . | .
N#CC1=C(N)C(C#N)(C#N)[C@H](c2ccoc2)[C@H]2CN(Cc3ccccc3)CC=C12 | 20 | 0 | 125* | -7 | -34 | -3 | 106* | 120*
COc1cc(OC)c(OC)cc1/C=C1/Cc2ccccc2C1=O | . | . | 111* | . | . | . | 85* | 103*
CC(=O)C1=C(C)OC(N)=C(C#N)C1c1ccco1 (stereo not given) | 30 | 0 | 59* | -6 | -10 | -2 | 20 | 16
Cc1cccc(N=C2NC(=O)S/C2=C\c2ccco2)c1 | 35 | 0 | 42* | 2 | 4 | 0 | 28 | 33
Cc1cccc(Cn2c(C(C)O)nc3ccccc32)c1 (stereo not given) | -25 | 0 | -6 | -1 | -27 | -1 | . | .
O=C(CCCN1C(=O)/C(=C\c2cccs2)SC1=S)Nc1cccc(C(=O)O)c1 | 15 | 4 | 13 | 0 | -19 | 0 | . | .
O=C(N/N=C1\CCc2ccccc21)c1ccccc1O | 21 | 1 | 10 | -3 | 4 | -4 | . | .
CC1(C)CC(=O)C(C=Nc2cccnc2)=C(O)C1 | -3 | -1 | 4 | -2 | -15 | -3 | . | .
COc1cccc(CN2CCNC(=O)C2CC(=O)NCCN2CCCCC2=O)c1 (stereo not given) | . | . | 15 | . | . | . | . | .
Cc1cc(O)c(Oc2cc(C)cc(O)c2O)c(O)c1 | 61* | 0 | 52* | -4 | -8 | -3 | 34* | 46*
COc1ncnc2c1NC1=C(S2)C(=NCCC(=O)O)CC(C)(C)C1 | 25 | 0 | 162* | -2 | 9 | -3 | 171* | 198*
O=[N+]([O-])c1ccc(Cl)c2cccnc12 | -6 | 2 | -2 | -1 | -8 | -2 | . | .
NCCCC[C@H](NC(=O)C1CCNCC1)c1nnc([C@@H](N)CO)o1 | 16 | 0 | -3 | -1 | 20 | -1 | . | .
Cc1ccc(Sc2cc(C(=O)NCCCN(C)C)c3ccccc3n2)cc1 | . | . | 86* | . | . | . | 6 | 2
Cc1cc(C)n(CCCNC(=O)c2ccc(C)o2)n1 | . | . | 3 | . | . | . | . | .
CC(C)N(C(=O)Nc1ccc2nsnc2c1)C(C)C | 1 | 1 | 66* | 0 | -58 | 1 | 28 | 24
CCN(CC(=O)Nc1ccc(NC(C)=O)cc1)C(=O)c1cc(S(=O)(=O)N2CCCCCC2)ccc1OC | . | . | -4 | . | . | . | . | .
COc1ccc2nc(N3CCCC3)c(C#N)cc2c1 | 5 | 0 | 67* | -7 | 1 | 0 | 115* | 130*
CNC(=O)c1cc(C(=O)c2ccc(C(F)(F)F)cc2F)c[nH]1 | 7 | 0 | 66* | 1 | -11 | 0 | 2 | 6
Cc1c(C)c2cc(Cl)c(O)c(CN(C)C)c2oc1=O | 10 | 0 | 11 | -1 | -27 | 0 | . | .
Cn1c(=O)c(NCCc2ccccc2)c2c3c(cccc31)C(=O)c1ccccc1-2 | -272 | -1 | + | 2 | -4 | 2 | + | +
CC1CCCCN1CCCNC(=O)c1ccc(NC(=O)C2=CSCCO2)cc1 (stereo not given) | . | . | 7 | . | . | . | . | .
SMILES | Mcl1 Noxa PPI | L929 necroptosis | MCL1-BIM inh | TNF necrop inh | Mcl1 Bid PPI | Mcl-1 Bim block | Bcl-xL conf | MCL1 BIM confirm
Cc1cc(OCC(=O)NCC(c2ccc(F)cc2)N2CCOCC2)ccc1Cl (stereo not given) | . | . | 5 | . | . | . | . | .
COc1ccc(C2OC34CCCCC3C(C#N)(C#N)C2(C#N)C(=N)O4)cc1 (stereo not given) | -2 | 1 | 155* | 0 | -51 | -6 | 105* | 135*
Cc1nc2ccccn2c1C(=O)N/N=C/c1ccc([N+](=O)[O-])cc1 | -8 | 0 | -4 | 1 | -20 | . | . | .
CCCn1c(SCC(=O)NC(=O)NC(C)(C)C)n[nH]c1=O | 8 | 1 | 6 | 0 | -4 | -2 | . | .
COC(=O)CCC(=O)OC1(C)C(=O)C2=COC(c3ccc(OC)cc3)=CC2=C(Br)C1=O (stereo not given) | 50* | -1 | 56* | 0 | -41 | . | 32* | 57*
Cc1oc(-c2cccs2)nc1CN1CCN(C(C)C)C(CCO)C1 (stereo not given) | 5 | 0 | 49* | 1 | -29 | -2 | 5 | -1
COc1ccccc1N1CCN(C2CCCN(C(=O)c3cccc(-c4ccco4)c3)C2)CC1 (stereo not given) | . | . | 3 | . | . | . | . | .
COc1ccc(C(CNC(=O)Nc2ccccc2)N2CCN(C)CC2)cc1 (stereo not given) | . | . | 46* | . | . | . | 7 | 13
O=C1c2cccc(O)c2C(=O)c2c(O)cccc21 | 9 | 13 | 158* | -3 | 8 | -1 | 81* | 97*
Cc1ccc(C2C3CN(C(C)C)CC=C3C(C#N)=C(N)C2(C#N)C#N)cc1 (stereo not given) | 8 | . | 116* | . | -39 | -6 | 59* | 104*
COc1ccc(NC(=O)/C(C#N)=C/c2ccc[nH]2)c(OC)c1 | . | . | 9 | . | . | . | . | .
Oc1ccc(C2C=C(c3ccc(F)cc3)Nc3ncnn32)cc1 (stereo not given) | 41 | 0 | . | 0 | -20 | . | . | .
C#CCN1C(=O)S/C(=C\c2ccc(N3CCOCC3)cc2C)C1=O | -5 | -1 | 70* | 1 | -6 | 0 | 121* | 153*
Cc1nn2c(N)csc2nc1=O | 28 | 1 | 58* | 0 | 8 | 13 | 51* | 59*
CC1=C(C#N)C(=O)OC(C)(C)C1 | 9 | 1 | 100* | 0 | -34 | 0 | 35* | 50*
Cc1cccn2c(=O)c3cc(C(=O)NCc4ccco4)c(=N)n(C(C)C)c3nc12 | 20 | -1 | 90* | -2 | 3 | 0 | 39* | 63*
Cc1ccc(Cn2c(SCC(=O)NCC3CCCO3)nc3c2c(=O)n(C)c(=O)n3C)cc1 (stereo not given) | -6 | 0 | 1 | 1 | 1 | 2 | . | .
CC1(C)CC(=O)C(C=Nc2ccc(C(=O)c3ccccc3)cc2N=CC2=C(O)CC(C)(C)CC2=O)=C(O)C1 | -17 | 0 | 80* | 2 | -38 | 0 | 6 | 16
N#CC12COC3(CCCCC3C1(C#N)C#N)OC2=N (stereo not given) | 10 | 0 | 72* | -21 | -137 | . | 21 | 12

Screens (PubChem BioAssay)
